# A selection: hits, their analogues and other compounds. The true share with any hit is near 20%.
# Pf growth 96h – Primary qHTS for delayed death inhibitors of the malarial parasite plastid, 96 hour incubation; P. falciparum luciferase reporter growth, 96 h; Potency, µM (highest dose often 28.7 µM), inactives show at the top dose activity change, negative = inhibition, most hits filed as inhibitors; hit rate 6.9% among 320,000; AID 504834, 2011; further: potency means the concentration at half of the fitted maximal effect; on the % scale 0 is the no-effect control and ±100 the full control effect
#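 Delayed-death screen, second-generation endpoint: infected erythrocytes, 2% hematocrit, 0.05% parasitemia final; 96 hours at 37 C, 5% CO2; luciferase detection reagent; luminescence decrease equals reduced growth.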
# Pf growth 48h – Primary qHTS for delayed death inhibitors of the malarial parasite plastid, 48 hour incubation. P. falciparum luciferase growth in erythrocytes, 48 h. Potency, µM (series often up to 28.7 µM), for inactives: at the top dose activity change, negative = inhibition, usual class: inhibitors. hit rate 5.9% among 310,000. AID 504832, 2011; further: potency means the concentration at half of the fitted maximal effect; on the % scale 0 is the no-effect control and ±100 the full control effect
#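 In quantitative HTS format, infected erythrocytes bearing luciferase-reporter parasites were treated for a single generation at 37 C. Luminescence after adding detection reagent served as the growth measure.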
# HCMV antiviral – qHTS Assay for inhibitors of the human cytomegalovirus (HCMV) | activity change, negative = inhibition, % at 57.5 µM | HFF cells, HCMV-luciferase reporter, 72 h; active compounds read low | AID 1259415, 2018 | hit rate 4.5% among 410,000; in the data active means activity change below about -60%; inconclusive means no clear call, values can overlap the other calls; inactive means above about -39%; further: on the % scale 0 is the no-effect control and ±100 the full control effect
#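 Steps: HFFs plated, 16 h 37C; compounds added; HCMV-luciferase added to MOI 1 PFU/cell; 72 h 37C; OneGlo reagent, 5 min room temperature; luminescence read, normalized to controls.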
# Cycloheximide cs – Cycloheximide Counterscreen for Small Molecule Inhibitors of Shiga Toxin. max response, %. hit rate 12% among 300,000. cell reporter, cycloheximide protein synthesis inhibition counterscreen; in the data active means max response mostly above about 13%, no sharp cut-off; inactive means mostly below about 14%; further: read at 38.3 µM for the half of the compounds with a filed dose; 0% is about no effect
# Shiga inhibitor – A qHTS for Small Molecule Inhibitors of Shiga Toxin. Vero cells, Shiga toxin protein synthesis inhibition reporter. inhibition, % at 38.7 µM. hit rate 9.2% among 290,000; in the data active means inhibition mostly above about 28%, no sharp cut-off; inactive means mostly below about 43%; further: 0% is about no effect
# * = called active by the depositor; u = inconclusive; x = not tested or not shown; + = active, no number; [ ] = another dose, or the depositor's remark. Unless noted, the call rests on the fitted dose curve; in most records, active means well fitted inhibition curve with a large enough effect; inconclusive means small, poorly fitted or top-dose-only effect, or another doubt; inactive means no such curve, though single readings can be large or run the other way.
SMILES,Pf growth 96h,Pf growth 48h,HCMV antiviral,Cycloheximide cs,Shiga inhibitor
O=C(COC(=O)c1cnc(Cl)c(Cl)c1)NCc1cccs1,15%,0%,-27,-3,-4
CCOC(=O)C1=C(CN2CCN(C(=O)c3ccco3)CC2)NC(=O)NC1c1ccc(C)cc1 (centres undefined),u,13µM*,8,-2,-19
COc1ccc(-c2nc3cc(C(C)C)ccc3o2)cc1NC(=O)COc1ccc(C)cc1C,x,x,-6,x,x
O=C(/C(N=Nc1cccc([N+](=O)[O-])c1)=C(/O)c1ccc(Br)cc1)C(F)(F)F,u,u,x,22*,86*
COc1cccc(/C=N\NC(=O)c2ccc(C)nc2)c1,u,29%,13,29*,46*
COc1ccc(C=NNC(=S)NN=Cc2ccc(OC)c(OC)c2)cc1OC,x,x,-102*,x,x
CCOC(=O)c1csc(NC(=O)c2cc(=O)c3ccccc3o2)n1,0.074µM*,4%,20,29,24
CC(=O)Nc1ccc(S(=O)(=O)Nc2cccc(-c3cn4c(n3)SCC4)c2)cc1,u,u,25,-3,-4
Cn1c(=O)[nH]c(=O)c2c1nc(N1CCCCCC1)n2CCCSc1nnnn1-c1ccccc1,2.3µM*,u,x,-2,-9
CCNC(=O)CCS(=O)(=O)c1ccc2ccccc2c1,24%,-6%,-9,-2,10
Cc1ccc(SCc2cc(=O)[nH]c(N3CCN(Cc4ccc5c(c4)OCO5)CC3)n2)cc1,x,4%,-63*,11,-12
Cc1c(-c2cccs2)[n+](=O)c2c(n1[O-])CCCC2,-6%,-9%,-18,-1,-1
O=c1oc(-c2cccs2)nc2sc3c(c12)CCCC3,1%,x,-25,-2,0
CCN1[C@H](C(=O)OC)[C@@H](CO)[C@@H]2Cn3c(ccc(Br)c3=O)[C@@H]21,x,x,20,x,x
COC(=O)c1sccc1S(=O)(=O)N(CC(=O)NCc1ccc(C)cc1)c1ccccc1,x,x,3,x,x
C#CCOCCOCCOCCNc1nc(N2CCN(C(=O)CCCCCCCCCCNC(=O)[C@H]([C@@H](C)CC)n3cc(CCCCN=C(N)N)nn3)CC2)nc(N2CCN(C(=O)CCCCCCCCCCNC(=O)[C@H](CO)n3cc(CCCCCN)nn3)CC2)n1,5.2µM*,5.2µM*,x,x,x
O=C(CCS(=O)(=O)c1ccccc1)Nc1ccc(-c2nc3ccccc3s2)cc1,0%,81%,-21,33*,69
Cc1ccc(-c2ccc(CCC(=O)O)o2)cc1,97%,-3%,36,38*,45*
COc1cc(C(C)=O)ccc1OCC(O)CNCC(O)c1ccccc1 (centres undefined),-8%,x,6,3,-5
COc1ccc(CCCNC(=O)C2CCC(=O)N(CCc3cccc(F)c3)C2)cc1 (centres undefined),4.1µM*,2%,21,10,22
Cc1cccc(/C(N)=N/OC(=O)CCCN2C(=O)c3ccccc3C2=O)c1,16%,7%,-3,-3,-6
O=C(NCCN1CCOCC1)c1sc2cc(Cl)ccc2c1Cl,14%,51%,16,17*,45*
Cc1ccc(NC(=O)c2ccc(CN3CCc4ccccc4C3)cc2)cc1,7%,16%,-79*,3,16
Cc1cc(C)nc(SCC(=O)OCC(=O)Nc2nc3ccccc3s2)n1,-7%,15%,82,22*,14*
CC(=O)Nc1ccc(NC(=S)NC(=O)c2oc3ccccc3c2C)cc1,45%,-6%,-5,-3,-5
SMILES,Pf growth 96h,Pf growth 48h,HCMV antiviral,Cycloheximide cs,Shiga inhibitor
Cc1ccc(NS(=O)(=O)c2ccc(-c3cc(C)no3)cc2)c(Br)c1,x,x,-22,x,x
COCCC(=O)Nc1ccc2c(c1)CN(C(=O)c1ccc(CSC)o1)CC2,13µM*,u,50,-3,2
C(=NOCc1ccccc1)c1ccncc1,x,x,23,x,x
CCOC(=O)N1CCN(S(=O)(=O)c2cccc3ccc(C)nc23)CC1,0%,-11%,8,0,-14
O=C(C(c1ccccc1)c1ccccc1)N1CCN(Cc2ccco2)CC1,u,-29%,-37,8,13
CC(C)(C)C(=O)N/C(N)=N/c1nc2ccccc2o1,400%,264%,u,50*,71*
O=C(Nc1ccc2nn(-c3ccccc3)nc2c1)c1ccc(Br)o1,64%,u,-65*,13*,74*
CN(C)S(=O)(=O)c1cccc(C(=O)Nc2ccc(N3CCOCC3)cc2)c1,20%,1%,-79*,-4,-6
Cc1ccc(Cn2cc(/C=N/Nc3ccc([N+](=O)[O-])cn3)c3ccccc32)cc1,u,u,-11,19*,+
O=C(Nc1ccccc1C(=O)NCc1ccco1)c1ccccc1,12%,-1%,31,10,25
N#Cc1cccc(NC(=O)CSc2ccccc2)c1,-21%,39%,-20,9.1*,3
O=C(CSc1nc2ccccc2s1)NCCCN1CCOCC1,-1%,x,10,-1,-10
Cc1ccc(-n2nc(C)c3c2OC(N)=C(C#N)C3c2ccncc2)cc1 (centres undefined),0.52µM*,-2%,91,-6,13
CCOc1ccc(S(=O)(=O)Oc2ccc3ccccc3c2)cc1,-2%,45%,25,29*,43*
Cn1ccnc1SCC(=O)Nc1cccc(O)c1,x,60%,42,21*,58
N#Cc1ccccc1NC(=O)CSc1n[nH]c(=O)n1C1CC1,x,x,41,x,x
CC(C)(C)OC(=O)CNC(=O)c1nc[nH]c1C(=O)N1CCN(C(=O)OC(C)(C)C)CC1,137%,6%,-33,1,-2
Cn1c(=O)c2c(-c3ccccc3F)c3c(nc2n(C)c1=O)-c1ccccc1C3O (centres undefined),0.23µM*,-21%,-6,-2,10
CC(=O)c1ccc(OCc2cc(C(=O)N3CCC(c4ccncc4)CC3)no2)cc1,4%,3%,-81*,8,23
CSCc1ccc(C(=O)NCc2ccc(C)cc2)cc1,47%,28%,-13,21*,+
CCN(CC)S(=O)(=O)c1ccc(Cl)c(C(=O)Oc2cccc(-c3cnc4ccccc4n3)c2)c1,105%,109%,147,31*,81*
COc1ccc(/C=C/C(=O)Nc2ccc(C)c(S(=O)(=O)N3CCOCC3)c2)cc1,x,x,-95*,x,x
CN(Cc1ccccc1)Cc1nc2c([nH]1)c(=O)n(C)c(=O)n2C,10µM*,u,24,-3,-5
CCOc1ccc2[nH]c(C(=O)N/N=C/c3ccc(OC)cc3)cc2c1,-20%,-20%,-35,-1,10
CCOc1ccc(N(CC)C(=O)COc2cc(=O)n(C)c3ccccc23)cc1,u,u,-103*,-1,-4
SMILES,Pf growth 96h,Pf growth 48h,HCMV antiviral,Cycloheximide cs,Shiga inhibitor
Cc1ccccc1CC1(CO)CCCN(C(=O)c2ccccc2N(C)C)C1 (centres undefined),0.93µM*,u,-29,-4,-11
NC(=O)C1=C[C@H](c2ccc3c(c2)OCO3)C[C@H](OCc2ccc(CO)cc2)O1,77%,73%,65,43*,49*
COC(=O)[C@@]1(Cc2ccc(OC)cc2)[C@@H]2[C@@H](CC(=O)[C@H]2CC(=O)C(=O)N(C)C)CN1C(=O)c1ccccc1,u,u,-6,-4,-19
CCC[C@@H](/C=C/C(=O)OCC)NC(=O)C(F)(F)F,x,x,-5,x,x
CCN(CC)S(=O)(=O)c1ccc(OC)c(NC(=O)/C=C/c2ccco2)c1,-22%,-17%,-30,-2,-2
Cc1ccc(-c2onc(C)c2C)cc1S(=O)(=O)N1CCOc2ccc(Cl)cc21,x,x,-62*,x,x
Cc1oc(-c2ccccc2)nc1CNC(=O)NC1CCCCC1,x,x,-9,x,x

# Screening results (PubChem BioAssay)
